Laboratory results published in PubChem BioAssay AID1159580 (chemical genetic matrix, 2015).
About 2,000 (36%) of roughly 5,500 compounds were called active. Inconclusive results (about 18%) are left out. Cut-off read from the data, not from the text of the source: active = normalized growth mostly below about 0.91 (no sharp cut-off); inconclusive = no clear call, values can overlap the other calls; inactive = mostly above about 0.92. The list shows a part of the results.

Assay: chemical genetic growth profiling, strain panel (AID 1159580);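 note: tested at 20 µM; growth read once vehicle control cultures reached saturation at 30 °C; 1 = growth at the plate median or of vehicle wells; lower values mean less growth of the strain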
Conditions: S. cerevisiae deletion strains, growth OD
[1] = locus YAL040C, strain CLN3, stronger effect = lower value
[2] = locus YCL061C, strain MRC1 (second series), stronger effect = lower value
[3] = locus YDR363W, strain ESC2, stronger effect = lower value
[4] = locus YER002W, strain NOP16, stronger effect = lower value
[5] = locus YNL175C, strain NOP13, stronger effect = lower value
[6] = locus YNL197C, strain WHI3, stronger effect = lower value
[7] = locus YNL224C, strain SQS1, stronger effect = lower value
[8] = locus YNL322C, strain KRE1, stronger effect = lower value
[9] = locus YOR083W, strain WHI5 (second series), stronger effect = lower value
[10] = locus YPL055C, strain LGE1, stronger effect = lower value
[11] = locus YPL241C, strain CIN2, stronger effect = lower value

Measured: normalized growth

O[Si](CCCN1CCCCC1)(c1ccc(F)cc1)C1CCCCC1 (configuration not stated)
inactive: [1] 0.964 | [2] 0.986 | [3] 0.988 | [4] 1.04 | locus YGR229C, strain SMI1, stronger effect = lower value 0.972 | locus YJR075W, strain HOC1, stronger effect = lower value 1.02 | locus YMR263W, strain SAP30, stronger effect = lower value 1 | [5] 0.995 | [6] 1.01 | [7] 1.01 | [8] 0.982 | [9] 1.08 | [10] 0.981 | [11] 0.994

CC1=CC(=O)C(CCOCCC2=CC(=O)C(C)=CC2=O)=CC1=O
inactive: locus YAR019C, strain CDC15, stronger effect = lower value 0.981 | locus YBL105C, strain PKC1, stronger effect = lower value 0.99 | locus YBR135W, strain CKS1, stronger effect = lower value 0.985 | locus YBR136W, strain MEC1, stronger effect = lower value 0.982 | locus YBR160W, strain CDC28, stronger effect = lower value 0.983 | locus YDL017W, strain CDC7, stronger effect = lower value 0.992 | locus YDL028C, strain MPS1, stronger effect = lower value 0.981 | locus YDL101C, strain DUN1, stronger effect = lower value 0.973 | locus YDL108W, strain KIN28, stronger effect = lower value 0.983 | locus YDL132W, strain cdc53, stronger effect = lower value 0.988 | locus YDL214C, strain PRR2, stronger effect = lower value 0.701 | locus YDR052C, strain DBF4, stronger effect = lower value 0.991 | locus YDR054C, strain cdc34, stronger effect = lower value 0.986 | locus YDR226W, strain ADK1, stronger effect = lower value 0.979 | locus YDR477W, strain SNF1, stronger effect = lower value 0.706 | locus YER123W, strain YCK3, stronger effect = lower value 0.806 | locus YER133W, strain GLC7, stronger effect = lower value 0.765 | locus YFL009W, strain cdc4, stronger effect = lower value 0.993 | locus YFL029C, strain CAK1, stronger effect = lower value 0.987 | locus YFR003C, strain YPI1, stronger effect = lower value 0.989 | locus YFR019W, strain FAB1, stronger effect = lower value 0.864 | locus YFR028C, strain CDC14, stronger effect = lower value 0.985 | locus YGR040W, strain KSS1, stronger effect = lower value 0.739 | locus YGR052W, strain FMP48, stronger effect = lower value 0.7 | locus YGR092W, strain DBF2, stronger effect = lower value 0.917 | locus YHR079C, strain IRE1, stronger effect = lower value 1.07 | locus YHR205W, strain SCH9, stronger effect = lower value 0.958 | locus YIL147C, strain SLN1, stronger effect = lower value 0.984 | locus YJL095W, strain BCK1, stronger effect = lower value 0.863 | locus YJL128C, strain PBS2, stronger effect = lower value 0.934 | locus YJR016C, strain ILV3, stronger effect = lower value 0.987 | locus YJR066W, strain TOR1 (second series), stronger effect = lower value 0.804 | locus YJR066W, strain TOR1, stronger effect = lower value 0.502 | locus YKL048C, strain ELM1, stronger effect = lower value 0.981 | locus YKL067W, strain YNK1, stronger effect = lower value 0.857 | locus YKL101W, strain HSL1, stronger effect = lower value 0.945 | locus YKL193C, strain SDS22, stronger effect = lower value 0.995 | locus YKL203C, strain TOR2, stronger effect = lower value 0.976 | locus YLR133W, strain CKI1, stronger effect = lower value 0.953 | locus YLR403W, strain SFP1, stronger effect = lower value 0.938 | locus YML070W, strain DAK1, stronger effect = lower value 0.866 | locus YMR001C, strain CDC5, stronger effect = lower value 0.984 | locus YMR205C, strain PFK2 (second series), stronger effect = lower value 0.97 | locus YMR277W, strain FCP1, stronger effect = lower value 0.987 | locus YNL006W, strain LST8, stronger effect = lower value 0.996 | locus YNL020C, strain ARK1, stronger effect = lower value 0.959 | locus YNL161W, strain CBK1, stronger effect = lower value 0.986 | locus YNL183C, strain NPR1, stronger effect = lower value 0.793 | locus YNL207W, strain RIO2, stronger effect = lower value 0.992 | locus YNL222W, strain SSU72, stronger effect = lower value 0.99 | locus YNL307C, strain MCK1 (second series), stronger effect = lower value 0.969 | locus YOL078W, strain AVO1, stronger effect = lower value 0.989 | locus YOL136C, strain PFK27, stronger effect = lower value 0.818 | locus YOR061W, strain CKA2, stronger effect = lower value 0.946 | locus YOR119C, strain RIO1, stronger effect = lower value 0.972 | locus YOR231W, strain MKK1, stronger effect = lower value 1.05 | locus YOR329C, strain SCD5, stronger effect = lower value 0.999 | locus YPL031C, strain PHO85, stronger effect = lower value 0.778 | locus YPL153C, strain RAD53, stronger effect = lower value 0.909 | locus YPL204W, strain HRR25, stronger effect = lower value 0.899 | locus YPL209C, strain IPL1, stronger effect = lower value 0.991 | locus YPR025C, strain CCL1, stronger effect = lower value 0.991 | locus YPR106W, strain ISR1, stronger effect = lower value 0.986 | locus YPR111W, strain DBF20, stronger effect = lower value 0.98 | strain NNK1, stronger effect = lower value 0.993 | strain TSCII, stronger effect = lower value 0.991
active: locus YHR082C, strain KSP1, stronger effect = lower value 0.444 | locus YLR113W, strain HOG1, stronger effect = lower value 0.685 | locus YPL256C, strain CLN2, stronger effect = lower value 0.234

CCOC(=O)C1=C(C)NC(=S)NC1c1cccc(O)c1 (configuration not stated)
inactive: locus YAL013W, strain DEP1, stronger effect = lower value 0.995 | [1] 0.985 | [2] 1 | [3] 1 | [4] 0.989 | locus YGR078C, strain PAC10, stronger effect = lower value 1 | locus YNL153C, strain GIM3, stronger effect = lower value 0.976 | [5] 0.995 | [6] 0.99 | [7] 0.996 | [8] 0.997 | [9] 0.968 | [10] 0.991 | [11] 1
